Test results from PubChem BioAssay (Tox21).
Where “and” joins values, the source holds several entries; their conditions need not be identical. Equal values may be shown once. Inconclusive results are not listed. A call without a number means that no potency is given here. The source holds several records for some structures; these can differ, active in one and inactive in another. Calls of active or inactive are those of the source. Unless noted, calls follow the shape of the dose curve; as a rule, active = well fitted curve in the direction sought with a large enough effect in the repeat runs; inconclusive = weak or mixed curves; inactive = no such curve, though single readings can be large; an effect the other way counts as inactive or inconclusive.

Columns and labels:
[1] = qHTS assay to identify small molecule antagonists of the peroxisome proliferator-activated receptor delta (PPARd) signaling pathway - cell viability counter screen (AID 743213); also: nearly all actives have a fitted effect of over 50% in size; also: potency is read from the fitted curve at half-maximal effect
Summary of the method: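 CellTiter-Glo was added to PPARd-bla HEK293H wells following 17 h compound treatment in the presence of 300 nM L165041. Luminescence was recorded after 30 min at room temperature.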

[2] = molecular target: Peroxisome proliferator-activated receptor delta (Homo sapiens) (UniProt Q03181); assay: qHTS assay to identify small molecule antagonists of the peroxisome proliferator-activated receptor delta (PPARd) signaling pathway (AID 743215; active = well fitted inhibition curve with a large enough effect in the signal ratio in the repeat runs, not every such curve was filed as active; the % refers to the signal ratio;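 also: cells stimulated with agonist L165041 at 300 nM final during compound exposure; series mostly up to about 62 µM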)
Sequence of Peroxisome proliferator-activated receptor delta (Homo sapiens) (Q03181 whole entry, looked up): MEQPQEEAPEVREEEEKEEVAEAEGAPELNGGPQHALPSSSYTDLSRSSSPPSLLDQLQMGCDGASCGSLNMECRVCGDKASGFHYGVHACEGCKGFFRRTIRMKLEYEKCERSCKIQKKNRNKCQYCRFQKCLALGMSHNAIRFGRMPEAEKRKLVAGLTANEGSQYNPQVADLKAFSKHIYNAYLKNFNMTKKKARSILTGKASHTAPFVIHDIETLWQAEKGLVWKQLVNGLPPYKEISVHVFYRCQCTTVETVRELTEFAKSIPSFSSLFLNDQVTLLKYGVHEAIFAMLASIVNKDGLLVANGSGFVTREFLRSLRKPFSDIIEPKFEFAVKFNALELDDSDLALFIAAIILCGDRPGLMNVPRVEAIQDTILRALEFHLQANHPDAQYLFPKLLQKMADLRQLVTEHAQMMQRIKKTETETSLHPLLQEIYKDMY
Summary of the method: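 Plated HEK293H PPARd-bla cells rested 5 h at 37 C and 5% CO2. Compound, then agonist L165041 at 300 nM final, was added; 17 h at 37 C followed. Substrate loading, 2 h room temperature, fluorescence measured.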

[3] = qHTS assay to identify small molecule agonists of the farnesoid-X-receptor (FXR) signaling pathway - cell viability counter screen (AID 743218); also: nearly all actives have a fitted effect of over 45% in size; also: potency is read from the fitted curve at half-maximal effect
Summary of the method: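 Viability of FXR-bla HEK 293T cells is measured by ATP-based CellTiter-Glo luminescence following 16 h compound treatment at 37 C and a prior 2 h room-temperature beta-lactamase substrate step.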

[4] = qHTS assay to identify small molecule antagonists of the farnesoid-X-receptor (FXR) signaling pathway - cell viability counter screen (AID 743221; active = well fitted cell-killing curve with a large enough effect in the repeat runs, not every such curve was filed as active; also: nearly all actives have a fitted effect of over 50% in size)
Summary of the method: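 Cytotoxicity is taken from ATP luminescence (CellTiter-Glo, 30 min, room temperature) in FXR-bla HEK 293T cells previously incubated 16 h at 37 C with compound and chenodeoxycholic acid at 50 uM final.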

[5] = molecular target: Vitamin D3 receptor (Homo sapiens) (UniProt P11473); assay: qHTS assay to identify small molecule agonists of the vitamin D receptor (VDR) signaling pathway (AID 743222; calls by dose curve)
Sequence of Vitamin D3 receptor (Homo sapiens) (P11473 whole entry, looked up): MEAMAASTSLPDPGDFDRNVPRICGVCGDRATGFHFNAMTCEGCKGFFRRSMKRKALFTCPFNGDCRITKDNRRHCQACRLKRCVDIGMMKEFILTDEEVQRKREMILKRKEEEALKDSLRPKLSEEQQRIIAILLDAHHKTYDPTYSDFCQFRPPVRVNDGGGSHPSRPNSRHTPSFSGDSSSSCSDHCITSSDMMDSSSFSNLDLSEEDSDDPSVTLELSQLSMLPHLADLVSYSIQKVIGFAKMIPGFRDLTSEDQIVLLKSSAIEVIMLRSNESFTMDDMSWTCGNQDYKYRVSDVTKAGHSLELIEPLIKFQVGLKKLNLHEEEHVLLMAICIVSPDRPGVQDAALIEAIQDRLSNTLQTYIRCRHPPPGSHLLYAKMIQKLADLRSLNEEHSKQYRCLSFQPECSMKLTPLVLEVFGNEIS
Summary of the method: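 Fluorescence from cleaved LiveBLAzer B/G FRET substrate served as readout. VDR-bla cells had been treated 16 h at 37C with test compounds in DMSO, following a 4 h settling period, and substrate was loaded for 2 h at RT.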

[6] = molecular target: Vitamin D3 receptor (Homo sapiens) (UniProt P11473); assay: qHTS assay to identify small molecule antagonists of the vitamin D receptor (VDR) signaling pathway (AID 743223; active = well fitted inhibition curve with a large enough effect in the signal ratio in the repeat runs, not every such curve was filed as active; the % refers to the signal ratio; also: potency is read from the fitted curve at half-maximal effect)
Summary of the method: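 Quantitative HTS in VDR-bla reporter cells stimulated with 1alpha,25-dihydroxyvitamin D3, 3 nM final. Compound exposure 16 h, 37C, 5% CO2. Read-out: beta-lactamase FRET substrate fluorescence, 2 h RT.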

[7] = qHTS assay to identify small molecule agonists of the vitamin D receptor (VDR) signaling pathway - cell viability counter screen (AID 743224); also: nearly all actives have a fitted effect of over 50% in size; also: potency is read from the fitted curve at half-maximal effect
Summary of the method: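 Compounds were pin-transferred onto VDR-bla cells plated 4 h earlier; following 16 h incubation at 37C, cell viability was quantified by CellTiter-Glo luminescence after 30 min at room temperature.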

[8] = qHTS assay to identify small molecule antagonists of the vitamin D receptor (VDR) signaling pathway - cell viability counter screen (AID 743225); also: nearly all actives have a fitted effect of over 50% in size
Summary of the method: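 Same-well multiplex: following 16 h treatment of HEK 293T cells carrying a UAS-driven beta-lactamase reporter with compound and agonist (3 nM final), and a 2 h FRET substrate step, CellTiter-Glo was added and luminescence read after 30 min.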

[9] = molecular target: Bile acid receptor (Homo sapiens) (UniProt Q96RI1); assay: qHTS assay to identify small molecule antagonists of the farnesoid-X-receptor (FXR) signaling pathway (AID 743217; active = well fitted inhibition curve with a large enough effect in the signal ratio in the repeat runs, not every such curve was filed as active; the % refers to the signal ratio)
Sequence of Bile acid receptor (Homo sapiens) (Q96RI1 whole entry, looked up): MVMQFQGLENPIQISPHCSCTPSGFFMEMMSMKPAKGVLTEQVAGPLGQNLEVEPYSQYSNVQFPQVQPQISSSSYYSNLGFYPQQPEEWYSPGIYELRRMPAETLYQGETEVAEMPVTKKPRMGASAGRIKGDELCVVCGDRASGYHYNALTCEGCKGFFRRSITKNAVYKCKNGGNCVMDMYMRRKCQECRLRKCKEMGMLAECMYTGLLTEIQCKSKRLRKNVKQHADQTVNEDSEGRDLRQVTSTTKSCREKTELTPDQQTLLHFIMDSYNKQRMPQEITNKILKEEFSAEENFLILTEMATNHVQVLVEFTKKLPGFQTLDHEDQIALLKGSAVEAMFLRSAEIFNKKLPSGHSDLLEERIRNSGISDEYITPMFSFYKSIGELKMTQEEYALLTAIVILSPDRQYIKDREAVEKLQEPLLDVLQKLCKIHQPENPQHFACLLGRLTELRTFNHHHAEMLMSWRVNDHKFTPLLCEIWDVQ
Summary of the method: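 Screen of the Tox21 10K library in quantitative HTS format using FXR-UAS-bla HEK 293T reporter cells. Agonist chenodeoxycholic acid, 50 uM final, added with compounds; 16 h incubation at 37 °C; beta-lactamase FRET fluorescence measured.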

[10] = molecular target: Bile acid receptor (Homo sapiens) (UniProt Q96RI1); assay: qHTS assay to identify small molecule agonists of the farnesoid-X-receptor (FXR) signaling pathway (AID 743220; active = well fitted activation curve with a large enough effect in the signal ratio in the repeat runs, not every such curve was filed as active; the % refers to the signal ratio)
Summary of the method: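 FXR-UAS-bla HEK 293T cells carrying a UAS-driven beta-lactamase reporter were plated for 5 h at 37C/5% CO2, then exposed to DMSO-dissolved Tox21 10K compounds for 16 h at 37C. A LiveBLAzer B/G FRET substrate was loaded for 2 h at room temperature before fluorescence reading.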

Row | SMILES | Potency [1] | outcome [2] | Potency [3] | outcome [4] | outcome [5] | Potency [6] | Potency [7] | outcome [8] | Potency [9] | outcome [10]
1 | CC(=O)OC/C=C(C)/C=C/C=C(C)/C=C/C1=C(C)CCCC1(C)C | inactive | inactive | inactive | inactive | inactive | inactive | inactive | inactive | – | –
2 | CC(=O)CCC(C)C | inactive | inactive | inactive | inactive | – | – | inactive | inactive | inactive | inactive
3 | N[C@@H](Cc1c[nH]c2ccccc12)C(=O)O | inactive | inactive | inactive | inactive | inactive | inactive | inactive | inactive | – | –
4 | COC(=O)c1ccc(O)cc1 | inactive | inactive | inactive | inactive | inactive | inactive | inactive | inactive | – | –
5 | Cc1c(N(C)CS(=O)(=O)O)c(=O)n(-c2ccccc2)n1C | inactive | inactive | inactive | inactive | inactive | inactive | inactive | inactive | – | –
6 | CCCCCCCC(=O)OCC(O)CO (stereo not drawn) | inactive | inactive | inactive | inactive | – | – | inactive | inactive | – | –
7 | Cc1cccc(C)c1O | inactive | inactive | inactive | inactive | inactive | inactive | inactive | inactive | – | –
8 | NCCNc1cccc2ccccc12 | 34.6 µM (active) and 30.2 µM (active) and inactive | inactive | 43.6 µM (active) and 30.2 µM (active) and inactive | inactive | inactive | 43.6 µM (active) and inactive | inactive | inactive | – | –
9 | NC(=O)N1c2ccccc2C=Cc2ccccc21 | inactive | inactive | inactive | inactive | – | – | inactive | inactive | – | –
10 | NC(=O)OCC(COC(N)=O)c1ccccc1 | inactive | inactive | inactive | inactive | – | – | inactive | inactive | – | –
11 | C=CC(=O)NC(C)(C)CS(=O)(=O)O | inactive | inactive | inactive | inactive | inactive | inactive | inactive | inactive | – | –
12 | OCCCc1ccccc1 | inactive | inactive | inactive | inactive | inactive | inactive | inactive | inactive | – | –
13 | C#C[C@]1(O)CC[C@H]2[C@@H]3CCC4=CC(=O)CC[C@@H]4[C@H]3CC[C@@]21CC | inactive | inactive | inactive | inactive | inactive | inactive | inactive | inactive | – | –
14 | N[C@@H](Cc1c[nH]c2ccc(O)cc12)C(=O)O | inactive | inactive | inactive | inactive | inactive | inactive | inactive | inactive | – | –
15 | COc1ccc(C(=O)c2ccccc2)c(O)c1 | inactive | inactive | inactive | inactive | – | – | inactive | inactive | inactive | inactive
16 | COc1ccc(O)cc1 | inactive | inactive | inactive | inactive | inactive | inactive | inactive | inactive | – | –
17 | NC(=O)NO | inactive | inactive | inactive | inactive | inactive | inactive | inactive | inactive | – | –
18 | CCCCCCCCOc1ccc(C(=O)c2ccccc2)c(O)c1 | inactive | inactive | – | inactive | inactive | inactive | inactive and 49 µM (active) | inactive | inactive | inactive
19 | O=C(O)CCCCC1CCSS1 (stereo not drawn) | inactive | inactive | inactive | inactive | inactive | inactive | inactive | inactive | – | –
20 | CCCCOCCOCCSC#N | inactive | inactive | inactive | inactive | inactive | inactive | inactive | inactive | – | –
21 | O=[N+]([O-])c1ccc(O)cc1 | inactive | inactive | inactive | inactive | inactive | inactive | inactive | inactive | – | –
22 | CCCCOCCOCCOC(C)=O | inactive | inactive | inactive | inactive | inactive | inactive | inactive | inactive | – | –
23 | CN/C(=C\[N+](=O)[O-])NCCSCc1ccc(CN(C)C)o1 | inactive | inactive | inactive | inactive | inactive | inactive | inactive | inactive | – | –
24 | O=c1cc[nH]c(=O)[nH]1 | inactive | inactive | inactive | inactive | inactive | inactive | inactive | inactive | – | –
25 | COc1ccccc1NC(=O)CC(C)=O | inactive | inactive | inactive | inactive | inactive | inactive | inactive | inactive | – | –
26 | CCCCNC(=O)NS(=O)(=O)c1ccc(N)cc1 | inactive | inactive | inactive | inactive | inactive | inactive | inactive | inactive | – | –
27 | CC1=C(/C=C/C(C)=C/C=C/C(C)=C/C(=O)O)C(C)(C)CCC1 | inactive | inactive | inactive | inactive | inactive | inactive | inactive | inactive | – | –
28 | CC(C)Cc1ccc(C(C)C(=O)O)cc1 (stereo not drawn) | inactive | inactive | inactive | inactive | – | – | – | – | – | –
29 | Nc1ccc(N=Nc2ccccc2)c(N)n1 | inactive | inactive | inactive | inactive | inactive | inactive | inactive | inactive | – | –
